LAP4 TOR yeast: modulators of LAP4-GFP expression in yeast, primary screen, S. cerevisiae, multiplex flow cytometry, MLPCN library | 3 h; median GFP as percent of DMSO wells | GFP response vs DMSO, % at 10 µM | 320,000 tested, 0.34% active | AID 2023, 2009;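 active = GFP response vs DMSO above a set limit, about the screen mean plus 3 SD, cut at about 150% in these data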
CIT2 TOR yeast: modulators of CIT2-GFP expression in yeast, primary screen, S. cerevisiae, GFP fusion, multiplex flow cytometry, MLPCN library; S. cerevisiae CIT2-GFP strain, 3 h; 100 means same as DMSO wells; GFP response vs DMSO, % at 10 µM; 320,000 tested, 0.065% active; AID 2029, 2009;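 active = GFP response relative to DMSO above a set limit, near the screen mean plus 3 SD, cut at about 150% in these data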;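 also: ratio of well median GFP fluorescence to mean of DMSO wells on the plate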
MEP2-GFP yeast: modulators of MEP2-GFP levels in yeast, primary screen, S. cerevisiae, multiplex flow cytometry, MLPCN library | S. cerevisiae MEP2-GFP strain, 3 h; 100% = DMSO control level | GFP response vs DMSO, % at 10 µM | 330,000 tested, 0.51% active | AID 2016, 2009;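 active = GFP response versus DMSO above a set limit, roughly screen mean plus 3 SD, cut at about 180% in these data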;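 also: median GFP fluorescence of the barcode-gated MEP2-GFP cells per well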
AGP1 TOR yeast: modulators of AGP1-GFP expression in yeast TOR pathway, primary screen, cell-based, multiplex flow cytometry, S. cerevisiae, MLPCN library; 3 h; GFP as percent of DMSO wells; GFP response vs DMSO, % at 10 µM; 320,000 tested, 0.02% active;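 active = GFP response relative to DMSO above a set limit, near screen average plus 3 SD, cut at about 150% in these data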;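 also: median GFP channel fluorescence of the gated AGP1 strain per well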
RPL19A TOR yeast: RPL19A-GFP expression modulators in yeast, primary screen, cell-based, S. cerevisiae, multiplex flow cytometry, MLPCN; S. cerevisiae RPL19A-GFP strain, 3 h; active compounds read low; percent response vs DMSO, % at 10 µM; 330,000 tested, 0.3% active;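 active = percent response vs DMSO below 50%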;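 also: median channel GFP fluorescence of the barcoded RPL19A-GFP strain; lower means less RPL19A-GFP as with rapamycin TOR inhibition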
LAP4 cherry2: LAP4-GFP expression modulators in yeast, confirmation, cell-based, second cherry pick, flow cytometry | shares compounds with LAP4 TOR yeast | S. cerevisiae LAP4-GFP strain, 3 h | GFP response vs DMSO, % at 10 µM | 590 tested, 20% active;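 active = GFP signal as percent of the solvent control above about 150%, meaning raised reporter expression, limit read from the data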
MEP2 cherry2: modulators of MEP2-GFP levels in yeast, confirmation, S. cerevisiae, flow cytometry GFP, second cherry picks; AID 2622, 2010; GFP response vs DMSO, % at 10 µM; S. cerevisiae MEP2-GFP strain, 3 h; 590 tested, 10% active; shares compounds with LAP4 TOR yeast;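 active = GFP signal above 150% of the solvent control wells, that is a rise of more than half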;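 also: median channel GFP fluorescence of all gated yeast cells per well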
RPL19A GFP CP2: RPL19A-GFP modulators in TOR pathway yeast, confirmation, cell-based, S. cerevisiae, flow cytometry, second cherry pick; AID 2623, 2010; 590 tested, 3% active; GFP response vs DMSO, % at 10 µM; S. cerevisiae RPL19A-GFP strain, 3 h; active compounds read low; 100% means same as DMSO wells; shares compounds with LAP4 TOR yeast;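 active = under 65% GFP response relative to DMSO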;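 also: median GFP channel fluorescence per well over the all cells gate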
CIT2-GFP pick2: modulators of CIT2-GFP expression in yeast, confirmation, flow cytometry, second cherry pick, single plex; GFP response vs DMSO, % at 10 µM; S. cerevisiae CIT2-GFP strain, 3 h; DMSO control wells read 100%; AID 2624, 2010; shares compounds with LAP4 TOR yeast; 590 tested, 8% active;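 active = GFP response vs DMSO above about 150%, limit read from the data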;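 also: median green fluorescence per well over all gated yeast cells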
AGP1-GFP pick2: AGP1-GFP expression modulators, hit retest, confirmation, cell-based, flow cytometry, S. cerevisiae, cherry pick set 2; shares compounds with LAP4 TOR yeast; S. cerevisiae AGP1-GFP strain, 3 h; percent response vs DMSO, % at 10 µM; 590 tested, under 10 active; AID 2643, 2010;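 active = over 150 percent of DMSO response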;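 also: median GFP channel fluorescence over all cells without mother daughter split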
Yeast autofluor: compound autofluorescence in yeast s288c, dose response, artefact control for yeast TOR pathway GFP screen, s288c strain | shares compounds with LAP4 TOR yeast | S. cerevisiae s288c, 520 nm autofluorescence, flow cytometry, 3 h; active compounds read high; zero means same as solvent-only cells | fluorescence change (kMESF span) at 33 µM | 610 tested, under 10 active | AID 2757, 2010;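 active = fluorescence span over the dose series, or activity score, above about 33, limit read from the data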
Yeast autofl DR: autofluorescence of compounds in yeast s288c, dose response, artefact control for yeast TOR pathway GFP screen, primary hits, KU SAR, s288c parental | shares compounds with LAP4 TOR yeast | S. cerevisiae s288c parental, compound autofluorescence, flow cytometry, 3 h | fluorescence change (span) at 33 µM | 110 tested, under 10 active;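 active = fluorescence change span, or the activity score built from it, above 25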
TORC1 bypass: wild-type yeast growth inhibition sparing TORC1 bypass cells, mechanism study for yeast TOR pathway GFP screen, BY4741 wild type, TORC1 bypass strain | S. cerevisiae BY4741 spot growth rating, 48-72 h; active compounds read low | AID 504456, 2011 | growth rating (0-3) at 30 µM | 120 tested, under 10 active | shares compounds with LAP4 TOR yeast;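 active = growth rating at most 1 for wild type yeast while the TORC1 bypass strain still grows fully, rated 3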
Hits are given with their value; 0 = inactive; ? = inconclusive; - = no result given. Only some compounds are listed: those with a hit (about 0.92% of all), similar ones and a draw of the others.

SMILES	LAP4 TOR yeast	CIT2 TOR yeast	MEP2-GFP yeast	AGP1 TOR yeast	RPL19A TOR yeast	LAP4 cherry2	MEP2 cherry2	RPL19A GFP CP2	CIT2-GFP pick2	AGP1-GFP pick2	others
O=[N+]([O-])c1cnc(Sc2ccncn2)s1	262	0	0	0	0	-	-	-	-	-	Yeast autofluor=0
Cc1nc(N2CCCCC2)c2c(-c3cccs3)csc2n1	0	0	0	0	0	0	0	0	0	0
Cc1ccc(S(=O)(=O)Cc2cc(F)c([N+](=O)[O-])cc2[N+](=O)[O-])cc1	172	0	0	0	0	-	-	-	-	-	Yeast autofluor=0
CN=Cc1c(NC)nc2c(C)cccn2c1=O	?	?	?	0	0	-	-	-	-	-
COc1cccc(/C=C2\SC(=S)N(CCCC(=O)Nc3ccc(C(=O)O)cc3)C2=O)c1	0	172.7	0	0	0	0	0	0	0	0	Yeast autofluor=0
OCc1cc(Br)ccc1OCc1nc2ccccc2s1	0	0	0	0	0	-	-	-	-	-
O=C1ON=C(c2ccccc2)/C1=C/c1ccccc1	0	0	0	0	0	-	-	-	-	-
O=C(Cc1cccs1)N1CCN(c2ccc([N+](=O)[O-])cc2)CC1	0	0	0	0	0	-	-	-	-	-
CCNC(=S)NNC(=O)Cn1c(=O)c2c(ncn2CCOC)n(Cc2ccccc2)c1=O	179	0	221	0	0	0	0	0	0	0
O=S1OC(c2ccccc2)c2cc(Cl)ccc21 (stereo unspecified)	157	0	0	0	0	0	0	0	0	0
CC(=O)Nc1ccc(NC(=O)COC(=O)[C@@H]2CCCN2C(=O)c2cccs2)cc1	0	0	0	0	0	-	-	-	-	-
O=c1c(-c2cccc([N+](=O)[O-])c2)[n+]([O-])c2ccccc2n1O	0	0	0	0	0	-	-	-	-	-
Oc1c(Br)cc(Br)cc1C=Nc1ccc2c(c1)OCO2	152	0	0	0	0	-	-	-	-	-	Yeast autofluor=0
COc1cccc(/C=C2/SC(=S)N(CCCC(=O)Nc3ccc(O)cc3)C2=O)c1	0	0	0	0	0	-	-	-	-	-
C#CCOCCOCCOCCNc1nc(N2CCN(C(=O)CCCCCCCCCCNC(=O)[C@H](CCCCN)n3cc(C)nn3)CC2)nc(N2CCN(C(=O)CCCCCCCCCCNC(=O)[C@@H]([C@H](C)CC)n3cc(CCCCCN)nn3)CC2)n1	153.4	0	0	0	0	0	0	0	0	0
COc1cccc(C2N=C(c3ccccc3C)NO2)c1OC (stereo unspecified)	0	0	0	0	0	-	-	-	-	-
Cn1cc(/C=N/NC(=O)c2ccc(C#N)cc2F)c2ccccc21	0	0	0	0	0	-	-	-	-	-
CCCc1c(O)nc(SCCN(CC)CC)n(C(=O)c2ccccc2)c1=O	0	0	248	0	36	0	0	0	0	0
Cc1ccc(S(=O)(=O)N2CCCC2)cc1C(=O)NCCOc1ccccc1	0	0	0	0	0	-	-	-	-	-
Cc1ccc(NC(=O)c2nc(S(=O)(=O)Cc3ccccc3)ncc2Cl)cc1	151.9	0	0	0	0	-	-	-	-	-	Yeast autofluor=0
Cc1nnc(N(CCC#N)CCC#N)s1	0	0	0	0	0	-	-	-	-	-
COc1ccccc1NC(=O)CC1C(=O)Nc2ccccc2N1C(=O)c1ccccc1 (stereo unspecified)	0	0	0	0	0	-	-	-	-	-
O=C(Oc1c(Cl)cc(Cl)c2cccnc12)c1ccco1	230.4	0	0	0	0	-	-	-	-	-	Yeast autofluor=0;Yeast autofl DR=0;TORC1 bypass=0
Cc1ccc(C(=O)/C=C/C(=O)c2ccc(C)cc2)cc1	167.9	0	0	0	0	-	-	-	-	-	Yeast autofluor=0
CC(=O)C1=C(C)NC(SCC(=O)c2ccccc2)=C(C#N)C1CC(C)C (stereo unspecified)	0	0	0	0	0	-	-	-	-	-
SMILES	LAP4 TOR yeast	CIT2 TOR yeast	MEP2-GFP yeast	AGP1 TOR yeast	RPL19A TOR yeast	LAP4 cherry2	MEP2 cherry2	RPL19A GFP CP2	CIT2-GFP pick2	AGP1-GFP pick2	others
COc1cc(/C=C/C(=O)OCC(=O)NC2CC2)cc(S(=O)(=O)N2CCc3ccccc32)c1OC	0	0	0	0	0	-	-	-	-	-
CCOC(=O)Cc1csc(NC(=O)Cn2cnc3c2c(=O)n(C)c(=O)n3C)n1	0	0	0	0	0	-	-	-	-	-
O=C1C2C3C=CC(C3)C2C(=O)N1/N=C/c1cc(Br)cc([N+](=O)[O-])c1O (stereo unspecified)	179.9	0	0	0	0	0	0	0	0	0
O=[N+]([O-])c1cc(CN2CCCC2)c2cccnc2c1O	0	0	0	0	0	-	-	-	-	-
CC(=O)c1ccc(NC(=O)Cn2c3ccccc3c3nc(=O)cc(C)n32)cc1	0	0	0	0	0	0	0	0	0	0
O=S(=O)(/N=C(\Sc1ccccc1)c1ccccc1)c1ccc(Cl)cc1	0	0	0	0	0	0	0	0	0	0
CCCNC(=O)c1onc(CSc2ccc(Cl)cc2)c1C(=O)NC(C)C	173.0	0	0	0	0	0	0	0	0	0
O=C(c1ccc(Cl)cc1)N1CCC(O)(CSc2ccccc2)CC1	0	0	0	0	0	0	0	0	0	0

Source: PubChem (NMMLSC)
